Calls of active or inactive are those of the source. How the source made its calls: active means hit-call score of the fitted dose curve at least 0.9, where 1 is the maximum; inactive means score below 0.9.

Here are results for 40 compounds from PubChem BioAssay (EPA / NIEHS).

Read-out in the experiment: Cytochrome P450 4A22 (Homo sapiens) (UniProt Q5TCH4)
Nature of the experiment: LTEA_HepaRG_CYP4A22: Life Technologies and Expression Analysis (LTEA) Assay for Cytochrome P450 4A22 (CYP4A22) using HepaRG (AID 2283495). To be noted: mRNA level, 48 h; actives raise or lower the signal. The method, then: LTEA_HepaRG is a cell based, multiplexed-readout assay that uses HepaRG, a human liver cell line, with measurements taken at 48 hours after chemical dosing on a 96-well plate.LTEA_HepaRG_CYP4A22 is one of 102 assay component(s) measured in the LTEA HepaRG cell culture assay. It is a marker of NR mediated metabolism.Data from the assay component LTEA_HepaRG_CYP4A22 was analyzed into 1 endpoint. This assay endpoint, LTEA_HepaRG_CYP4A22, was analyzed with bidirectional fitting relative to DMSO as the negative control and baseline of activity. Using a type of inducible reporter, measures of mRNA induction for gain or loss-of-signal activity can be used to understand regulation of transcription factor activity. To generalize the intended target to other relatable targets, this assay endpoint is annotated to the cyp intended target family, where the subfamily is xenobiotic metabolism.
A total of 1060 chemcials from the ToxCast library were tested in eight-point concentration-response experiments. Cell culture and cytotoxicity assays were conducted at Thermo Fisher Scientific's Custom Services facility (Madison, WI). A single lot of human HepaRG cells (Thermo Fisher Scientific, Frederick, MD) was used for the cell culture experiments. 96-well format collagen type I coated plates of human HepaRG cells were prepared using established methods. Briefly, cryopreserved HepaRG cells were thawed, plated at a density of approximately 100,000 cells/well in HepaRG Thaw, Plate, and General Purpose media (HPRG770, Thermo Fisher Scientific), and incubated for 48 hours. 0.5% DMSO was selected as vehicle control to balance the requisite need of DMSO in HepaRG cultures to maintain differentiation (for example, baseline metabolism, proportions of hepatocytes vs. cholangiocytes), while enabling further hepatic receptor pathway activation (for example, PXR and CAR) in response to chemical exposure. 48 hours after plating, the culture medium was replaced with HepaRG Serum-Free Incudtion Media. Cells were exposed to each test chemical in duplicate and maintained in CO2 incubators for another 48 hours. Chemical plates were thawed to room temperature and 200x concentrations of treatment groups were prepared. 8-point conentration-reponse curves were made with the highest exposure at 100 uM, followed by half-log dilutions, all in 0.5% DMSO. Each test plate contained variouse controls, induction positive controls (1mM phenobarbital), cytotoxicity positive controls ([…] aflatoxin B1), vehicle controls (0.5% DMSO), and total lysis controls (0.5% DMSO). Cell morphology images were taken using an Essen IncuCyte FLR automated microscope, with six 96-well plates imaged in about 24 minutes. Images were captured and exported and JPEG files. Spent culture media was transfered to black-well plates for the LDH assay, and remaining media was sorted at -80 C for later use. Cells were treated with RLT buffer and frozen until shipped for gene expression analysis. Total RNA was isolated from the cell suspension in 75 uL of Buffer RLT (Qiagen, Germantown, MD 20874) by Quintiles/Expression Analysis (Durham, NC) using a custom isolation procedure. Total RNA from each plate well was transferred to a preamplification plate. Fluidigm's 96.96 Dynamic ArrayTM (Fluidigm, Amsterdam, the Netherlands) technology was used for gene expression analyses by quantitative reverse transcription polymerase chain reaction (qRT-PCR, performed by Quintiles/Expression Analysis, Durham, NC)89. Standard TaqManTM Assays (Applied Biosystems/ThermoFisher Scientific, Foster City, CA) were used to assess the expression of 93 genes selected based on their selectivity and sensitivity to important hepatic receptors known to be modulated by environmental chemicals; importance in human hepatocyte functionality; and hepatotoxicity. […]
As to `Nc1ccccc1N`, the AC50 (in general, the concentration at which the activity in the assay is half-maximal) is 64.6 µM (active).

For `Cc1nc(-c2ccc3c(c2)CCN(CCC2CCC(NC(=O)/C=C/c4ccc(F)cc4)CC2)CC3)no1` (stereo not given), the result was inactive.

With `CCCCCCCCCCO`, the compound was classed as inactive.

With `CNCc1cc(F)ccc1Oc1ccc(Cl)c(Cl)c1`, the AC50 is 74.9 µM (active).

With `CCCCOC(=O)CCCCCCCCC(=O)OCCCC`, the compound was classed as inactive.

Turning to `CC(=O)OCCOCCOCCOC(C)=O`, the compound was classed as inactive.

As for `NC(=O)Cn1c(=O)cc(CCN2CCN(c3nccc4sccc34)CC2)c2ccc(F)cc21`, the AC50 was 62.7 µM (active).

For the compound `CCCCCCCCCCCCCO`, the call was inactive.

As to `CCCCCCCCCCCC(=O)OC`, the result was inactive.

For `CCCCCCCCCCCCCCCC`, the call was inactive.

Turning to `Clc1cc(Cl)c(Cl)cc1Cl`, the compound was called inactive.

Take `C=CCOC(=O)c1ccccc1C(=O)OCC=C`: the compound was classed as inactive.

Consider `Cc1cc(NC(=O)C(=O)O)cc(C)c1Oc1ccc(O)c2c1CCC2`, for which the AC50 was 0.0307 µM (active).

As for `Oc1ccc2c(c1)OC[C@@H](N1CCC(O)(c3ccc(F)cc3)CC1)[C@H]2O`, the call was inactive.

Regarding `Nc1nc(N)c2nc(CNc3ccc(C(=O)N[C@@H](CCC(=O)O)C(=O)O)cc3)cnc2n1`, the result was inactive.

As for `CCc1c(C(=O)NN2CCCCC2)nn(-c2ccc(Cl)cc2Cl)c1-c1ccc(Br)cc1`, the AC50 was 15.8 µM (active).

For the compound `CC=Cc1ccc(O)c(OC)c1`, the compound was classed as inactive.

For the compound `CC(C)c1ccc(C(=O)N=C(N)N)cc1S(C)(=O)=O`, the AC50 is 8.37 µM (active).

For the compound `COc1ccc(S(=O)(=O)N2C(=O)[C@@](c3ccccc3OC)(N3C[C@H](O)C[C@H]3C(=O)N(C)C)c3cc(Cl)ccc32)c(OC)c1`, the AC50 is 15.8 µM (active).

As to `CCNc1cccc(C)c1`, the result was inactive.

For the compound `CCCCCCCC=O`, the compound was called inactive.

As to `CCCCCCOCCO`, the compound was classed as inactive.

For `CCCCCCCCCCCCCCCCCC(=O)O`, the outcome was inactive.

As for `O=C(OCCCCCOC(=O)c1ccccc1)c1ccccc1`, the AC50 was 2.98 µM (active).

Consider `O=c1[nH]cc(F)c(=O)[nH]1`, for which the AC50 was 35 µM (active).

Take `CC(=O)OC/C=C(\C)CCC=C(C)C`: the compound was classed as inactive.

With `CCCCC(CC)COC(=O)CC(C(=O)OCC(CC)CCCC)S(=O)(=O)O` (stereo not given), the compound was classed as inactive.

For the compound `Nc1ccc(S(=O)(=O)c2ccc(N)cc2)cc1`, the outcome was inactive.

Consider `NS(=O)(=O)c1cc2c(cc1Cl)NCNS2(=O)=O`, for which the compound was classed as inactive.

For the compound `C[Si]1(C)O[Si](C)(C)O[Si](C)(C)O[Si](C)(C)O1`, the outcome was inactive.

Turning to `CC(=O)Oc1ccccc1C(=O)O`, the compound was classed as inactive.

Take `COC(=O)c1ccc(O)cc1`: the result was inactive.

As to `Cc1cccc([N+](=O)[O-])c1C`, the result was inactive.

As to `CNC(=O)[C@H]1O[C@@H](n2cnc3c(NCc4cc(Cl)ccc4OCc4cc(C)no4)ncnc32)[C@H](O)[C@@H]1N`, the outcome was inactive.

As to `C=CCc1ccc(O)c(OC)c1`, the compound was called inactive.

Take `COc1ccc2c(c1)c(CC(=O)O)c(C)n2C(=O)c1ccc(Cl)cc1`: the result was inactive.

For `Cc1ccc2ncccc2c1`, the result was inactive.

In the case of `Cc1ccc(C(C)C)c(O)c1`, the outcome was inactive.

On to `CC1=C(/C=C/C(C)=C/C=C/C(C)=C/CO)C(C)(C)CCC1`, for which the AC50 is 22.2 µM (active).

Regarding `Cc1cccc(C)c1O`, the result was inactive.
